These results are taken from PubChem BioAssay (Tox21).

Results filed as inconclusive are left out. Activity calls are given as the source filed them. Calls follow the shape of the dose curve; as a rule, active = well fitted cell-killing curve with a large enough effect in the repeat runs; inconclusive = weak or mixed curves, or effect the other way; inactive = flat fitted curve, though single readings scatter.
% is scaled to controls: 0 for no effect and ±100 for the full control effect.

This assay can be described thus: cAMP Responsive Elements (CRE) small molecule antagonists, cell-based qHTS assay: qHTS cell viability counter screen (AID 2060913). Also: nearly all actives have a fitted effect of over 40% in size. The settings on record: CRE-bla HEK293T viability, CellTiter-Glo luminescence, 5 h; series mostly up to 92.4 µM; viability change, negative = cytotoxic: at the top concentration. In outline:
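HEK293T CRE-bla, 2,000 cells/well, 18 h preincubation; cpd in DMSO + NKH477 0.25 uM final, 3 h 37 C/5% CO2; LiveBLAzer 2 h RT, then CellTiter-Glo 30 min RT, luminescence.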
(Quantitative high-throughput screening tests each substance at several concentrations.)
`COc1cccc(OC)c1C(=O)O`: the “viability change, negative = cytotoxic” value is 5.98% (inactive).
Same read-out and setting: the result for `C[C@H]1O[C@@H](n2cc(F)c(=O)[nH]c2=O)[C@H](O)[C@@H]1O` reads 10.6% [at 42.5 µM] (inactive); that for `O=C(NC(Cc1cc(=O)[nH]c2ccccc12)C(=O)O)c1ccc(Cl)cc1` (stereo not given), 0.173% [at 42.5 µM] (inactive); that for `CCN(CC)CCNC(=O)c1cc(Cl)c(N)cc1OC`, 0.44% [at 42.5 µM] (inactive).
Still for that read-out and setting: the result for `COc1cc(CCC(C)=O)ccc1O` reads 15.2% (inactive).
With `COC(=O)c1ccc(C)cc1C1=NC(C)(C(C)C)C(=O)N1` (stereo not given), the “viability change, negative = cytotoxic” value was -0.805% (inactive).
The same measure, in the same setting: the result for `O=C(O)/C=C/c1ccc(Cn2ccnc2)cc1` reads 4.2% [at 42.5 µM] (inactive).
In the case of `C=C1C2CCC(C2)C1(C)C` (stereo not given), the Potency result was “inactive”.
Take `COc1cc(C(C)C)ccc1C`: the viability change, negative = cytotoxic was 0.655% [at 18.9 µM] (inactive).
Still for that read-out and setting: the result for `CCN(CCCc1ccccc1)CCCc1ccccc1` reads -0.185% [at 42.5 µM] (inactive); that for `Nc1c(N=Nc2ccc(-c3ccc(N=Nc4cc(S(=O)(=O)O)c5ccccc5c4N)cc3)cc2)cc(S(=O)(=O)O)c2ccccc12`, -7.11% (inactive).
Still for that read-out and setting: the result for `O[C@@H]1CO[C@H]2[C@@H]1OC[C@@H]2O` reads 6.85% [at 42.5 µM] (inactive).
Same read-out and setting: the result for `COC(=O)c1ccc([N+](=O)[O-])cc1` reads -0.803% (inactive).
Take `C[n+]1c2cc(N)ccc2cc2ccc(N)cc21` (tested in a mixture with another compound): the “viability change, negative = cytotoxic” value is 11.3% [at 42.5 µM] (inactive).
For `O=C(CCc1ccc(O)cc1)c1c(O)cc(O)cc1O`, the “viability change, negative = cytotoxic” value is 5.59% (inactive).
Regarding `Nc1c(NC/C=C\COc2cc(CN3CCCCC3)ccn2)c(=O)c1=O`, the viability change, negative = cytotoxic is -0.847% [at 18.9 µM] (inactive).
Same read-out and setting: the result for `Nc1ccc2cc(S(=O)(=O)O)cc(O)c2c1` reads 4.2% (inactive); that for `c1cc(N(CC2CO2)CC2CO2)ccc1Cc1ccc(N(CC2CO2)CC2CO2)cc1` (stereo not given), 1.21% (inactive).
For the compound `NC(=O)c1cnccn1`, the Potency entry is “inactive”.
As for `Cc1c(-c2ccc(O)cc2)n(Cc2ccc(OCCN3CCCCCC3)cc2)c2ccc(O)cc12`, the “viability change, negative = cytotoxic” value is -3.26% [at 42.5 µM] (inactive).
